# According to the supplement of paper PMC10338343:
# ± gives the standard deviation.
# Assays:
# [1] = system: MILI (PIWIL2) piRISC loaded with piRNA #1 (26 nt); assay: pre-steady-state target cleavage rate (min^-1); guide: piRNA #1 5'p-UGAGGUAGUAGGUUGUAUAGUAUCCA; higher = faster piRNA-guided slicing of the target; conditions: auxiliary factor: 500 nM mouse GTSF1;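 further: 1 nM active piRISC with 0.1 nM target library at 33 °C single turnover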
# How it was run: (§1)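 Active affinity-purified piRISC carrying one synthetic guide (1 nM) was mixed with a transcribed, DNA-blocked target RNA library […] in HEPES–potassium acetate buffer at 33 °C for 0–8 or 0–960 min, with or without 500 nM GTSF1 partner protein. Uncleaved targets were then sequenced and normalised to depth and to weakly complementary targets. Three trials were pooled, and k3 was capped at 0.0001 min^-1. A burst-and-steady-state fit was applied to obtain the pre-steady-state cleavage rate.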
# [2] = system: EfPiwi piRISC loaded with piRNA #1 (26 nt); assay: pre-steady-state target cleavage rate (min^-1); auxiliary factor: 500 nM Ephydatia muelleri Gtsf1; guide: piRNA #1 5'p-UGAGGUAGUAGGUUGUAUAGUAUCCA; MIWI and MILI are mouse PIWI proteins and EfPiwi is from a freshwater sponge; tags in brackets are library labels; higher = faster piRNA-guided slicing of the target
# How it was run: as §1
sequence,measurement,setting,value
GGAGUGGAAAGUAUACAACCUACUACCUCA,pre-steady-state target cleavage rate,[1],0.118 ± 0.0086
same,pre-steady-state target cleavage rate,[2],0.00841 ± 0.0043
GGAGACGAUACUACACAACCUACUACCUCA,pre-steady-state target cleavage rate,[1],0.203 ± 0.019
same,pre-steady-state target cleavage rate,[2],0.00692 ± 0.0032
GGAGAGGAUAGUAUACAACCUACUACCUCA,pre-steady-state target cleavage rate,[1],0.0476 ± 0.01
same,pre-steady-state target cleavage rate,[2],0.00608 ± 0.0032
GGAGACGAUACUAUACAACGUACUAGCUCA,pre-steady-state target cleavage rate,[1],0.00418 ± 0.0035
same,pre-steady-state target cleavage rate,[2],0.00363 ± 0.0015
GGAGUGGAUACAUAACAACCUACUACCUCA,pre-steady-state target cleavage rate,[1],0.113 ± 0.0099
same,pre-steady-state target cleavage rate,[2],0.00683 ± 0.0044
GGAGACCUUUCUAUACAUCCUACUACCUCA,pre-steady-state target cleavage rate,[1],0.158 ± 0.013
same,pre-steady-state target cleavage rate,[2],0.00708 ± 0.0041
GGAGUGGAUACAAUACAUCCUACUACCUCA,pre-steady-state target cleavage rate,[1],0.256 ± 0.016
same,pre-steady-state target cleavage rate,[2],0.00574 ± 0.0025
GGAGUGGAUACUAGUACAACCUACUACCUCA,pre-steady-state target cleavage rate,[1],0.141 ± 0.011
same,pre-steady-state target cleavage rate,[2],0.175 ± 0.056
GGAGACCUAUGUAUACAACCUAGUACCUCA,pre-steady-state target cleavage rate,[1],0.00921 ± 0.0021
same,pre-steady-state target cleavage rate,[2],0.00291 ± 0.0029
GGAGUCGAUACUAUACAUCCUACUACCUCA,pre-steady-state target cleavage rate,[1],0.313 ± 0.017
same,pre-steady-state target cleavage rate,[2],0.0165 ± 0.007
GGAGACCUUACUGUACAACCUACUACCUCA,pre-steady-state target cleavage rate,[1],0.163 ± 0.029
same,pre-steady-state target cleavage rate,[2],0.0146 ± 0.0073
GGAGACCUAACUAUACAACCUCCUACCUCA,pre-steady-state target cleavage rate,[1],0.0273 ± 0.011
same,pre-steady-state target cleavage rate,[2],0.00446 ± 0.0029
GGAGACCUUACUAUACAACCUACUACCUUCA,pre-steady-state target cleavage rate,[1],0.16 ± 0.015
same,pre-steady-state target cleavage rate,[2],0.0532 ± 0.019
GGAGACCAUACGAUACAACCUACUACCUCA,pre-steady-state target cleavage rate,[1],0.255 ± 0.028
same,pre-steady-state target cleavage rate,[2],0.00769 ± 0.0035
GGAGAGGUAACUAUACAACCUACUACCUCA,pre-steady-state target cleavage rate,[1],0.103 ± 0.015
same,pre-steady-state target cleavage rate,[2],0.00695 ± 0.0039
GGAGACGUUACUAUACAACCUUCUACCUCA,pre-steady-state target cleavage rate,[1],0.00861 ± 0.0028
same,pre-steady-state target cleavage rate,[2],0.00871 ± 0.0043
GGAGUGGAUACUAUACAACCUACCUACCUCA,pre-steady-state target cleavage rate,[1],0.128 ± 0.0098
same,pre-steady-state target cleavage rate,[2],0.00423 ± 0.0017
GGAGAGGAUACUAUACAACCUAUCUACCUCA,pre-steady-state target cleavage rate,[1],0.128 ± 0.012
same,pre-steady-state target cleavage rate,[2],0.00568 ± 0.0029
GGAGUCGAUACUAUACAACCUACUACCUCA,pre-steady-state target cleavage rate,[1],0.18 ± 0.013
same,pre-steady-state target cleavage rate,[2],0.106 ± 0.034
GGAGAGGUUACUAUACAACCUACUACCUCA,pre-steady-state target cleavage rate,[1],0.197 ± 0.014
same,pre-steady-state target cleavage rate,[2],0.0625 ± 0.025
